Data: PubChem BioAssay AID652068 (The Scripps Research Institute Molecular Screening Center, 2013)
The whole screen tested about 4,300 compounds, of which about 4,000 (93%) were called active. So high a share suggests a set chosen from earlier hits. The list is a sample of the results. Unmarked numbers belong to inactive results.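 How the source made its calls: active means inhibition above its plate's cutoff, the mean test-well inhibition plus 3 SD (cut at about 4.8% in these data); inactive means the rest.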

Experiment: DNA CAG/GTC dye complex inhibitors – biochemical, fluorescence, TO-PRO-1 dye, d(CAG) DNA oligo, counter-screen for rCAG RNA repeat binder project (AID 652068);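 further: 0% = DNA dye mix with DMSO and 100% = 100 µM mitoxantrone; hits displace the dye from DNA and so lower well fluorescence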
Conditions: d(CAG) DNA oligo TO-PRO-1 dye displacement, at 3 µM, hits give high values

| SMILES | inhibition |
| --- | --- |
| Cc1c(C)c2c(OCC(=O)N[C@@H](C(=O)O)c3ccccc3)cc3c(c2oc1=O)CCC(C)(C)O3 | 12.5% (active) |
| Cc1cc(/C=C2/C(=N)N3C(=NC2=O)SN=C3S(C)(=O)=O)c(C)n1-c1ccccc1 | 53.2% (active) |
| Cc1ccc(CNC(=O)C2CCN(S(=O)(=O)c3ccc4nc5c(c(C(=O)O)c4c3)CC(C)CC5)CC2)cc1 (stereo not drawn) | 11.1% (active) |
| O=C(Nc1cccc(F)c1)c1cc(-c2ccco2)nc2ccccc12 | 3.28% |
| CCc1ccc(OC(C)C(=O)Nc2ccc(S(=O)(=O)Nc3cc(C)on3)cc2)cc1 (stereo not drawn) | 5.12% (active) |
| Cc1cc(F)ccc1S(=O)(=O)Nc1ncnc2scc(-c3ccc(F)cc3)c12 | 34.7% (active) |
| Cc1ccc(NC(=O)CSc2sc3c(O)cc(=O)[nH]c3c2C#N)cc1C | 11.8% (active) |
| Cc1ccc(S(=O)(=O)NCCC(c2ccccc2)c2ccccc2)cc1C(=O)O | 5.44% (active) |
| CCCc1ccc(OCC(=O)NNC(=S)NC(=O)c2ccco2)cc1 | 14.4% (active) |
| NC(=O)c1c(Nc2nc3c(F)cccc3s2)sc2c1CCCC2 | 14.3% (active) |
| Nc1[nH]c(=S)nc2nc(-c3ccccc3)c(-c3ccccc3)nc12 | 13.8% (active) |
| O=C(NNC(=S)NC(=O)c1cn(-c2ccccc2)nc1-c1ccccc1)c1ccncc1 | 15.3% (active) |
| CC1(C(=O)NS(=O)(=O)Cc2cccc(Cl)c2)CCN1C(=O)Cc1ccc(Cl)cc1Cl (stereo not drawn) | 36.2% (active) |
| O=[N+]([O-])c1cc(Cl)cc(/C=N/NC(=S)Nc2cc(S(=O)(=O)N3CCOCC3)ccc2Cl)c1O | 84.8% (active) |
| CC(C)c1ccc(CC(=O)N2CCC2(C)C(=O)NS(=O)(=O)c2ccc(C(C)(C)C)cc2)cc1 (stereo not drawn) | 25.3% (active) |
| Cc1ccc(-n2c(SCC(=O)Nc3ccc(S(=O)(=O)Nc4nccs4)cc3)nnc2-c2ccccn2)cc1 | 23.8% (active) |
| COC(=O)c1sccc1NC(=O)CSc1ccccc1NS(=O)(=O)c1cc(Cl)ccc1Cl | 32.6% (active) |
| CCOC(=O)c1cc2cc(-c3c(C(=O)OCC)oc4cc(O)cc(O)c4c3=O)ccc2o1 | 10.2% (active) |
| O=C1/C(=C/c2ccc(F)cc2)SC(=S)N1NS(=O)(=O)c1ccccc1 | 11.9% (active) |
| Cc1ccc(NC(=S)NNC(=O)CSc2nnc(SCc3ccccc3Cl)s2)cc1 | 18.8% (active) |
| O=C(O)CC/C(=C\c1cc2c(cc1Br)OCO2)c1nc2ccccc2s1 | 13.3% (active) |

| SMILES | inhibition |
| --- | --- |
| Cc1ccc([C@@H]2CC=C(C(=O)O)[C@H](c3cccc(Cl)c3)N2S(=O)(=O)c2ccc(C)cc2)cc1 | 41.1% (active) |
| CC(=O)N(c1ccc2oc(=O)sc2c1)S(=O)(=O)c1ccc(C)cc1 | 3.88% |
| COc1cccc(/C=N/Nc2ccc(S(=O)(=O)Nc3ccccc3C(=O)O)cc2[N+](=O)[O-])c1O | 79.1% (active) |
| O=C(Nc1nnc(-c2ccccc2)o1)c1cc(-c2cccs2)nc2ccccc12 | 28.7% (active) |
| COc1cc(OC)c(S(=O)(=O)Nc2ccccc2C(=O)O)cc1S(=O)(=O)Nc1ccccc1C(=O)O | 6.92% (active) |
| COc1cccc(-c2coc3cc4oc(=O)c(CC(=O)O)c(C)c4cc23)c1 | 11.6% (active) |
| Cc1cc(OC(C)C(=O)Nc2ccc(S(=O)(=O)Nc3onc(C)c3C)cc2)cc(C)c1Cl (stereo not drawn) | 26.6% (active) |
| CC1(C(=O)NS(=O)(=O)c2ccc(C#N)cc2)CCN1C(=O)c1ccc(C2CCCCC2)cc1 (stereo not drawn) | 14.9% (active) |
| C[C@H]([C@@H](O)[C@@H](O)[C@@H](C)C(C)(C)C)[C@H]1CC[C@H]2C3CC[C@H]4C[C@H](OS(=O)(=O)O)[C@@H](OS(=O)(=O)O)C[C@]4(C)[C@H]3CC[C@]12C (stereo partly drawn) | 61.2% (active) |
| Cc1cc(/C=N/Nc2ccc([N+](=O)[O-])cn2)c(C)n1-c1cccc(C(=O)O)c1 | 10.4% (active) |
| Cc1ccc(Cn2c(SCC(=O)N/N=C/c3ccccc3OCC(=O)O)nc3ccccc32)cc1 | 23% (active) |
| CCOc1ccc(-n2c(SCC(=O)Nc3cc(C(=O)O)ccc3Cl)nc3ccccc3c2=O)cc1 | 19.2% (active) |
| O=C(Nc1ccc(S(=O)(=O)Nc2nccs2)cc1)c1cccc(S(=O)(=O)N2CCOCC2)c1 | 5.67% (active) |
| O=[N+]([O-])c1cc(Br)c(O)c(/C=N/Nc2nc3ccccc3s2)c1 | 83.5% (active) |
| O=C(Nc1ccc2c(c1)CCC2)c1cccc(S(=O)(=O)Nc2ccccc2Cl)c1 | 10.7% (active) |
| COc1ccc(NS(=O)(=O)c2cc(NC(=O)CC(=O)c3ccc([N+](=O)[O-])cc3)ccc2C)cc1 | 19% (active) |
| Cc1ccc(Sc2cc(C(=O)c3ccccc3C(=O)O)ccc2[N+](=O)[O-])cc1 | 29.8% (active) |
| Cc1c(CCC(=O)N[C@@H](CC(C)C)C(=O)O)c(=O)oc2c(C)c3oc4c(c3cc12)CCCC4 | 12.2% (active) |
| COc1ccc(OCC(=O)Nc2nnc(-c3ccco3)s2)cc1 | 8.39% (active) |
| Cc1ccccc1-n1c(SCC(=O)Nc2cccc3ccccc23)nc(O)cc1=O | 7.03% (active) |
| O=C1c2cccc3cccc(c23)C(=O)N1CCCCCc1n[nH]c(=S)o1 | 6.52% (active) |

| SMILES | inhibition |
| --- | --- |
| O=C1Oc2ccccc2C(=O)/C1=C/c1ccccc1O | 10.7% (active) |
| Cc1cccc(C)c1NC(=O)C(c1ccc(C(F)(F)F)cc1)n1c(=O)c(-c2ccco2)nc2ccccc21 (stereo not drawn) | 7.75% (active) |
| Cc1ccc(SC(CC(=O)c2ccc(C(C)(C)C)cc2)C(=O)O)cc1 (stereo not drawn) | 12.6% (active) |
| CC(Oc1ccc2c(-c3ccccc3)cc(=O)oc2c1)C(=O)NC(Cc1c[nH]c2ccccc12)C(=O)O (stereo not drawn) | 16.9% (active) |
| COc1ccc(S(=O)(=O)NC(=O)C2(C)CCN2C(=O)c2ccccc2CCc2ccccc2)cc1 (stereo not drawn) | 6.35% (active) |
| Cc1cc(NS(=O)(=O)c2ccc(NC(=O)CSc3nnc(-c4ccc(C(C)(C)C)cc4)n3Cc3ccco3)cc2)nc(C)n1 | 4.42% (active) |
| CCCCC[C@@H]1C=C(C(=O)O)[C@H](c2ccc(C#N)cc2)N1S(=O)(=O)c1ccc(C)cc1 | 20.6% (active) |
| Cc1ccccc1S(=O)(=O)N1[C@@H](c2cccc(Cl)c2)C(C(=O)O)=CC[C@H]1c1ccc(Cl)cc1 | 53.5% (active) |
| CCCOc1ccc(Cn2c(O)cc(=O)[nH]c2=O)cc1 | 6.06% (active) |
| CC(=O)Nc1ccc(-c2csc(NC(=O)Nc3ccccc3)n2)cc1 | 22.8% (active) |
| NC(c1ccccc1)c1csc(NC(=O)Nc2cccc(C(F)(F)F)c2)n1 (stereo not drawn) | 15.2% (active) |
| CCOc1ccc(-n2c(O)c(/C=N/Nc3nnc(C)c(=O)[nH]3)c3ccccc3c2=O)cc1 | 22.9% (active) |
| Cc1ccc(-c2nn(-c3ccccc3)cc2/C=C2\SC(=S)N(CCCCCC(=O)O)C2=O)o1 | 28.4% (active) |
| CC(C)c1nc(SCC(=O)Nc2cccc(C(=O)O)c2)c2c3c(sc2n1)CCCC3 | 20% (active) |
| Cc1ccc(C(C)C)c(OCCSc2nc3ccccc3n2CC(=O)O)c1 | 10.7% (active) |
| Cc1cc2nc(-c3ccco3)c(Cc3cccc(F)c3)n2c(C)c1Br | 11.8% (active) |
| COc1ccc(-c2cc(C(=O)NC(Cc3c[nH]c4ccccc34)C(=O)O)c(C)o2)cc1OC (stereo not drawn) | 16.9% (active) |
| O=S(=O)(Nc1ccc(O)c2ccccc12)c1ccc(OC(F)(F)F)cc1 | 23.5% (active) |
| CSc1nnc(NC(=O)c2nc(S(=O)(=O)Cc3ccc(C)cc3)ncc2Cl)s1 | 11.6% (active) |
| CCc1nnc(NS(=O)(=O)c2ccc(NC(=O)c3cccc(OC(F)(F)C(F)F)c3)cc2)s1 | 22.8% (active) |
| Cc1ccc(S(=O)(=O)N2[C@@H](c3cccc4ccccc34)C(C(=O)O)=C[C@H]2C(C)(C)C)cc1 | 15.6% (active) |

| SMILES | inhibition |
| --- | --- |
| COc1ccc(Cc2nnc(SCC(=O)Nc3ccc(C)c(Cl)c3)[nH]c2=O)cc1 | 24.4% (active) |
| COc1ccc(C(CNC(=O)c2cccc(S(=O)(=O)Nc3ccccc3Cl)c2)N2CCOCC2)cc1 (stereo not drawn) | 27.5% (active) |
| COc1ccc(C(=O)/C=C/c2ccc(-c3ccccc3)cc2)cc1CSCC(=O)O | 50.7% (active) |
| CN(C)S(=O)(=O)c1cccc(-c2nn(-c3ccccc3)cc2/C=C2\SC(=S)N(CC(=O)O)C2=O)c1 | 55.3% (active) |
| Cc1ccc(S(=O)(=O)N2[C@@H](c3ccc(Br)cc3)C(C(=O)O)=C[C@H]2CC2CCCC2)cc1 | 34.4% (active) |
| Cc1cc(NS(=O)(=O)c2ccc(NC(=O)CSc3nnc(SCc4ccc(F)cc4)s3)cc2)nc(C)n1 | 13% (active) |
| COc1ccc(S(=O)(=O)/N=C2\C=C(NS(=O)(=O)c3ccccc3)C(=O)c3ccccc32)cc1 | 56.1% (active) |
| COCCNC(=O)Nc1ccc2nc(-c3ccco3)c(-c3ccco3)nc2c1 | 28.6% (active) |
| Cc1cc(C(=O)N/N=C/c2ccc(O)c([N+](=O)[O-])c2)c(C)n1-c1ccc(F)cc1 | 14.8% (active) |
| O=C(Cc1ccccc1)Nc1ccc(C(=O)Nc2ccccc2C(=O)O)cc1 | 10.5% (active) |
| CCOC(=O)C1Nc2ccc(C(F)(F)F)cc2C2C=CCC12 (stereo not drawn) | 9.84% (active) |
| CC(Oc1ccc2ccccc2c1)C(=O)NNC(=S)NC(=O)c1ccco1 (stereo not drawn) | 11.8% (active) |
| COc1ccc(/C=C/C(=O)c2ccc(NS(=O)(=O)c3ccc(C)cc3)cc2)cc1O | 18.4% (active) |
| O=C(NNc1c2ccccc2nc2ccccc12)c1cc2ccccc2cc1O | 27.7% (active) |
| Cc1ccc(C(=O)Oc2coc(CSc3nnc(NC(=O)c4cccs4)s3)cc2=O)cc1C | 23.1% (active) |
| COc1ccc(OC)c(NC(=O)CSc2nc(-c3ccccc3)cc(=O)[nH]2)c1 | 5.74% (active) |
| Fc1cccc(Cc2c(-c3cccc(Cl)c3)nc3ccc(Br)cn23)c1 | 12.8% (active) |
| Cc1ccc(S(=O)(=O)N2[C@@H](c3ccccc3F)C(C(=O)O)=CC[C@H]2c2ccc(Cl)cc2)cc1 | 29.3% (active) |
| O=C(O)c1ccc2c(c1)C(=O)N(c1ccc(/C=C/C(=O)c3ccccc3)cc1)C2=O | 23.6% (active) |
| COc1ccccc1/C=C/C=N/n1c(-c2ccc(Cl)cc2Cl)n[nH]c1=S | 15.2% (active) |
